Changes are numbered by the printed parent chain. Whole data set: some 24,000 sequences, median “enrichment r” near 0.99, cut for the highest 2% near 3.7. Many of the other results were omitted from the sample, so the highest values are more common in it than they were.
T1: UNK ZnF1-3 (human, UniProt Q9C0B0 31-174)
T1 sequence: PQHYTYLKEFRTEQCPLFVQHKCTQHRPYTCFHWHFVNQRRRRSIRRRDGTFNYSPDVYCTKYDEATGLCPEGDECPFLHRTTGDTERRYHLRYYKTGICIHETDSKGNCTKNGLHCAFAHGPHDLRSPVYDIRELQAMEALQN

B1: 24817595_24818005_4380_CDS_ENSG00000090905_ENST00000315183|human|control|control (ssRNA)
RNA: GGGAGUUCUACAGUCCGACGAUCCUGAUGGAGUGGCUGCUGCUGAGAUGGUGGAGUCUGCUGCUUCACCAACAGGUUUGGAUCAAGUUGACGAGAUUGUUGCAUCAUUUGCUGCUGCACACUAAGAGGUCGACCCUGCUGGUCCAACAGAGGAUUGAGCAUCA
B2: chr10:33190432:33190433:-_ENSG00000150093_ENST00000302278|hu_mus|hu_hu_hu_mus_True|1_48 (ssRNA)
RNA: GGGAGUUCUACAGUCCGACGAUCUACAUUUUCCAAACCUGCAUGUGAAUAAAACCCUGGCCACAGAGCCCCAAAACUACCCUACUGUGACUAUGGAGCUGCUGCUGUGAGCUUGGUGUUGCAAAAUCCGCCUGAGUCAGUACUCAACAGAGGAUUGAGCAUCA
B3: 17505014_17509309_214_5pUTR_ENSMUSG00000019370_ENSMUST00000019514|mouse|control|control (ssRNA)
RNA: GGGAGUUCUACAGUCCGACGAUCCAUGGCGAGGCACCGGUAUCCGGAGCUCGGGGAUCGAGGUUACUCUGGCGGCGGCAGCAGCUGCAGCAGCUCGAGCUCCGCCGCGCGUCCGCGCCUCCACACUCUUUGCCCGCAGCGCGCCAACAGAGGAUUGAGCAUCA
B4: chr8:80553714:80553715:+_ENSG00000104435_ENST00000220876|hu_mus|motif|central (ssRNA)
RNA: GGGAGUUCUACAGUCCGACGAUCAGCCUCCAGCUUUUUCUGAAUCUCCUCCAGAGACAGGUCUUUCUUCUUUGGAGAAGCGGGAGUUCGUGGAGCUUCUGAGAUGGGAGAUGGUGGCUUCAAGAUCAGCUCAAAAGCCUGGCCCAACAGAGGAUUGAGCAUCA
B5: chr11:100577090:100577091:-_ENSMUSG00000019173_ENSMUST00000107364|mus_hu|motif|central (ssRNA)
RNA: GGGAGUUCUACAGUCCGACGAUCCUGCACUGACCCCACUGUCCCCAUAUACAAGGGUUGGGGGGCAAGAGCAUGUGGCGGCUCCCAGCAAGGGAAAAUGGGAGAGCAGUAGAAAGGGGAGGAAGUGGGAAGAGCAGAAGAUCACAACAGAGGAUUGAGCAUCA
B6: chr1:89687925:89687926:+_ENSMUSG00000026289_ENSMUST00000027512|mus_hu|FALSE|FALSE (ssRNA)
RNA: GGGAGUUCUACAGUCCGACGAUCCCAGGACAGGGCUGCAGGAGCCCAUGUGCUUCUUCUGAGGAGGGCACUGGGGUCCUCCCAGCCCUGAGAGCCCCGUCAGUACUGUGCCCACAGCACAGCUUUGCAUCCUUUGUCCACACUCAACAGAGGAUUGAGCAUCA
B7: chr3:33038425:33038426:-_ENSG00000170266_ENST00000307363|hu_mus|FALSE|FALSE (ssRNA)
RNA: GGGAGUUCUACAGUCCGACGAUCGGUGGGAGGUCAGGCAAGGCGGGGCUGCAAAGUCACCAGCAGGGUACACACAUUCCAGAAAUGUAGCUUCCAUUCUAGCACAACAAAGGUGAUCCGUGUAACCAGAGUAGAGCUGUGCUCCAACAGAGGAUUGAGCAUCA
B8: 105885974_105886094_2527_3pUTR_ENSG00000135966_ENST00000393359|human|control|control (ssRNA)
RNA: GGGAGUUCUACAGUCCGACGAUCCAGCAGCGUGUGAAAGAGUUGCUGGCGGUGGGGUGGGUCUCGGCCCUCGGAGCACCACAGGCAGUAGUCCUCGGCCGCUGCAAAGUCCUGCAGCUCGUGCACCAGGAUAUGCAGCGCCUUCAACAGAGGAUUGAGCAUCA
B9: chr11:30000241:30000242:-_ENSMUSG00000020315_ENSMUST00000011877|mus_hu|FALSE|FALSE (ssRNA)
RNA: GGGAGUUCUACAGUCCGACGAUCUAUUUCCAACACAGCCUCACAAAAUUGAGGAACAGUUUAAAUACUGAGAUCUAAUCUAUAUAAUUUCAUUAAAAAAAAAAUCUGGCCUUCCCUCUGCACCUCAAACUUUUGUAACUUGGACAACAGAGGAUUGAGCAUCA
B10: chr17:65740002:65740003:+_ENSG00000130935_ENST00000581375|hu_hu|hu_hu_hu_mus_False|8_8 (ssRNA)
RNA: GGGAGUUCUACAGUCCGACGAUCAACAAAUCUUUCUUCCCUGGACGAACAGGAAGAUUCAUAUUAAAAAAAAUAUAUAUCCAUCAAGUUAGGUGUGGUGGCCACACCUUUACUCCCAGCACUUUGGGAAUAUAAUCUCUGAGUCAACAGAGGAUUGAGCAUCA
B11: chr18:77179482:77179483:+_ENSMUSG00000090000_ENSMUST00000026487|mus_mus|FALSE|FALSE (ssRNA)
RNA: GGGAGUUCUACAGUCCGACGAUCAAGUAUGCUCCAAUCCGGGAGUGCUCCUGCCUCUGAUAAUCUGAUCUACAAGUGCAACUACAAUUAAAAAAAAAAAAAAAUCAGAUAGAUAGAAACUCUGGUUUUAUUGUCAACUUUACUCAACAGAGGAUUGAGCAUCA
B12: chr10:112657927:112657928:+_ENSG00000150593_ENST00000280154|hu_hu|FALSE|FALSE (ssRNA)
RNA: GGGAGUUCUACAGUCCGACGAUCCAGAAAUGCCUUGUACCCAAAACAAGUGCUUAAAAAAAAAAAAAAAAAAAACUUGUGCUAACAACUCUUACAAUUCAGAUAUAUAUUUUUAUAACAUCUAAGACUGCAAGAGUUCUUAUACAACAGAGGAUUGAGCAUCA
B13: chr11:30000241:30000242:-_ENSMUSG00000020315_ENSMUST00000011877|mus_hu|motif|central (ssRNA)
RNA: B9 RNA with U75G, A76G, U80G, A81G
B14: chr10:112657927:112657928:+_ENSG00000150593_ENST00000280154|hu_hu|motif|central (ssRNA)
RNA: B12 RNA with U82G, A83G
B15: chr21:44329077:44329078:+_ENSG00000160194_ENST00000354250|hu_hu|motif|central (ssRNA)
RNA: GGGAGUUCUACAGUCCGACGAUCCUCCCGGCCUGAGGAGGGCUGAGGCAUCCUGAAUUUUGAGAGUUCGAGGUUGAGGUCGGAGAAGGUGUACGUGCUGUAGUCAUGAUGCUGCAGGUUCUUGUAGGUAGUGUUGUCAAACGGCAACAGAGGAUUGAGCAUCA
B16: chr8:86519384:86519385:+_ENSMUSG00000005469_ENSMUST00000005606|mus_mus|FALSE|FALSE (ssRNA)
RNA: GGGAGUUCUACAGUCCGACGAUCUAAAUUAGAUGCAUGGAACUCUAGGGCCCUCUGGCUGUUCGAUCCAACCCUCCCACCCCCAACCGGAAAAAAAAUAGAAAGAAAAAGAAAAAAUGAAAGAGAACCCAAGGGGCACAAGCACAACAGAGGAUUGAGCAUCA
B17: chr2:115689366:115689367:-_ENSMUSG00000027210_ENSMUST00000074285|mus_mus|FALSE|FALSE (ssRNA)
RNA: GGGAGUUCUACAGUCCGACGAUCUCUUUGAAGAACAGUCCCCCAAAAUCAUAAUAAGAAUUGGCUUAUGAAGCACAAACUAUAAAGAUCUGUUUGAAACUAAAGGACACAUGGACGGGGGGAACAAAGGCCGGGCAUGAAAACCAACAGAGGAUUGAGCAUCA
B18: chr8:13019134:13019135:+_ENSMUSG00000031442_ENSMUST00000123811|mus_mus|motif|central (ssRNA)
RNA: GGGAGUUCUACAGUCCGACGAUCUGGCUGACAGGGGCCUCCUGUUUCCAGAGAUCUCGGAGCACCAUCCCCUCCCAAACGGAGCAAGCCCAAGCAAAAAUAAAAAUUAAAAAUAAAAAAAAACCAAAAAACUUAGAGAUUUGCCAACAGAGGAUUGAGCAUCA
B19: chr1:225611761:225611762:-_ENSG00000143815_ENST00000272163|hu_mus|hu_hu_hu_mus_True|18_78 (ssRNA)
RNA: GGGAGUUCUACAGUCCGACGAUCCCAGGCCAUCGGCCUCUGACCACUUCACCCUCAGCAAAUUUCCUACUUGGCAUUUUCUAAAAUUAGUCUGGCCGCGCUCCGGCGGGAACUCCAGACGGCUCCCGACAGUCACCAGCAGCCCAACAGAGGAUUGAGCAUCA
B20: chr8:117868997:117868998:-_ENSG00000164754_ENST00000297338|hu_hu|motif|central (ssRNA)
RNA: GGGAGUUCUACAGUCCGACGAUCCACCCCUGCCUCAGAGAGGGCAGGGGGAUCAUCAAAGAUACCGCCAUCAUUAUUACGGAUAAGUUUGUCAUCUAAUAUUCCACCAUCAUUUCCUUCUCCAAAAUUAUCAUCCUUAUAUUGCAACAGAGGAUUGAGCAUCA
B21: chr17:62500844:62500845:-_ENSG00000108654_ENST00000583239|hu_mus|motif|central (ssRNA)
RNA: GGGAGUUCUACAGUCCGACGAUCUUGAUAAAAAUUCUUCUCAAAUUUGGGCAGCUCAUCAAGAUUCCACUUCUUUUUAACGGGUUUCUCCCCAGGAUUUCCAAACUUCUUUCCAGAGAGGGGUCCUGUUCUACUCCCUCCAAACAACAGAGGAUUGAGCAUCA
B22: chr5:116097646:116097647:+_ENSMUSG00000029518_ENSMUST00000031492|mus_mus|FALSE|FALSE (ssRNA)
RNA: GGGAGUUCUACAGUCCGACGAUCUAAAAAGCAUAAUUAGAAACUUUCAAUACAGAAAUAGUCCUAGCAAACCAUUUAAAAGUUGGUUGUUUGACAGGAGUUUCACAUCGGGCCCACCAGGGUACCAGUGUAGCCCUGAUUCUCCAACAGAGGAUUGAGCAUCA
B23: chr8:13019134:13019135:+_ENSMUSG00000031442_ENSMUST00000123811|mus_mus|FALSE|FALSE (ssRNA)
RNA: B18 RNA with G80U, G81A
B24: chr11:93905761:93905762:+_ENSMUSG00000020859_ENSMUST00000103168|mus_mus|FALSE|FALSE (ssRNA)
RNA: GGGAGUUCUACAGUCCGACGAUCCGCUGGCACCCCGGUAGAAAUAGAAAAGUGCACAAGCAGCAAAACAGAGAGAGAUACUAAGAUCGCAGAAUUAAUGACCACCGCCCCGCCAACAAAGCCAAACACAAACAGCAGCAUGCACAACAGAGGAUUGAGCAUCA

Molecular target: T1, UNK ZnF1-3
Assay: nsRBNS (natural sequence RNA bind-n-seq); RBNS binding buffer (assumed for nsRBNS): 25 mM Tris pH 7.5, 150 mM KCl, 3 mM MgCl2, 0.01% Triton X-100, 500 ug/ml BSA, 20 U/ml SUPERase-In, 4 C; UNK is unkempt and MSI1 is Musashi-1; names of the RNAs are library labels; protein concentration not given here; high values mean tight binding

Q: Which binding signal does the source give for B1 here?
A: Its binding signal is 0.736 enrichment R.

Q: How did the binding signal turn out when B2 was run?
A: The binding signal was 1.02 enrichment R.

Q: Which binding signal does the source give for B3 here?
A: Its binding signal is 0.975 enrichment R.

Q: Which binding signal does the source give for B4 here?
A: The binding signal was 1.22 enrichment R.

Q: For B5, which binding signal is on record?
A: The binding signal was 1.93 enrichment R.

Q: For B6, which binding signal is on record?
A: Its binding signal is 0.419 enrichment R.

Q: With B7 as the binder, how does the binding signal read?
A: The binding signal was 1.42 enrichment R.

Q: With B8 as the binder, how does the binding signal read?
A: The binding signal was 0.509 enrichment R.

Q: B9 was tested. Which binding signal did it give?
A: The binding signal was 4.16 enrichment R.

Q: How did the binding signal turn out when B10 was run?
A: The binding signal was 1.12 enrichment R.

Q: With B11 as the binder, how does the binding signal read?
A: Its binding signal is 2.98 enrichment R.

Q: B12 was tested. Which binding signal did it give?
A: Its binding signal is 3.61 enrichment R.

Q: B13 was tested. Which binding signal did it give?
A: Its binding signal is 3.58 enrichment R.

Q: B14 was tested. Which binding signal did it give?
A: The binding signal was 4.04 enrichment R.

Q: How did the binding signal turn out when B15 was run?
A: The binding signal was 1.5 enrichment R.

Q: With B16 as the binder, how does the binding signal read?
A: The binding signal was 6.04 enrichment R.

Q: For B17, which binding signal is on record?
A: Its binding signal is 2.13 enrichment R.

Q: How did the binding signal turn out when B18 was run?
A: The binding signal was 14.4 enrichment R.

Q: With B19 as the binder, how does the binding signal read?
A: Its binding signal is 1.27 enrichment R.

Q: For B20, which binding signal is on record?
A: The binding signal was 1.12 enrichment R.

Q: How did the binding signal turn out when B21 was run?
A: The binding signal was 1.28 enrichment R.

Q: Which binding signal does the source give for B22 here?
A: The binding signal was 0.472 enrichment R.

Q: B23 was tested. Which binding signal did it give?
A: Its binding signal is 21.6 enrichment R.

Q: For B24, which binding signal is on record?
A: The binding signal was 2.57 enrichment R.

From publication PMC12136788
